{"source": "the supplement of paper PMC12632987", "binders": {"B1": {"name": "GBRAP_184_5122 (protein)", "chain": "DVVHRAVEGEKAEELIAASRAVVEEAAAAGKRLHLSVFAKNMSVEEIIEVIKAMGELKARYPQVSVTVDVLDELSEEEIDKVLKAADEAGVRVVIAIPEE"}, "B2": {"name": "GBRAP_11_2857 (protein)", "chain": "KKEKLKEAAELARKAAEALEKLLKEGVDDKELQKKIEELLKKLLELVKEYGDPDLIKLAEIALENFQKAKKDPKNAEKYIKEALAAVRVLEGNLLLEIDE"}, "B3": {"name": "GBRAP_9_7127 (protein)", "chain": "KKELVEKLKEVVEEMIEDISKVVPEVTEEMKEEFLKKVEELEKEALEDESLTPEEIKEKFKELVEEIKEEVKKIVDEELKKLVEAIALTALEEIDEIVEE"}, "B4": {"name": "GBRAP_52_6037 (protein)", "chain": "MREKMREKAEEIVKLVLEGKLEEAEKLIRELVETLSEEELLLLGEELARIAREAPEEELDAILEAAFILADELIEGGYEEVLADEIEARVTRAAVERLER"}, "B5": {"name": "GBRAP_11_2679 (protein)", "chain": "KKEQLKKIAEIAKELAEAIEKLLKEGVDNEKLLKEIKKLLKELKELAEKYADEGLKTLAEIAAELFEEALANPENAEHYLELLLAAVRVLLANVEEEIDE"}, "B6": {"name": "GBRAP_52_6366 (protein)", "chain": "DLEEAVKLLREAVKAVLEGKEEEAEKILKEIVENFSEETILEAARRLAEELLEKSLEEAEAFLEAAIMLADILEEAGKSEVVGDEIEAIAARTLMEIRER"}, "B7": {"name": "GBRAP_11_2721 (protein)", "chain": "KAEKLKALAEKAEALAEKVEKLIKEGPKKEEIKKLAEEVEKLREEAKKIGASEDVLKTLDIAAENLKKAIEDPSNVEEHLKNAAAALRVAAGQLLLEAEE"}, "B8": {"name": "GBRAP_160_4055 (protein)", "chain": "AEEKERLIADVDAAEAAILAVIDEEGAEAAAVMADGEFGAIIMEAAELPTASDELVDALEAIRDALVAGLRANAAASPAELKALVRAAAAAAKEAIKKHY"}, "B9": {"name": "GBRAP_160_4135 (protein)", "chain": "SEELEKLIKEIKEIGEEALEMIEGETPENAKVIARVALGDIVMLVESNDAISEETEDEIGKIADEAEATLKANPDLTVEEIKALLKEATEKVVEIIEKEK"}, "B10": {"name": "GBRAP_52_6087 (protein)", "chain": "MEERLEKLAKEIAEAVAAGKRDEALALMEKAIKELSVEEIKKLFKLAAELVAKLGEEAEELFVDLLDEAEDLLIEAGISEEDALLIVGDAEAALAKAVAA"}, "B11": {"name": "GBRAP_52_6086 (protein)", "chain": "MEERLEALAREIAAAVAAGDREGALALIEEAIKELSVEEIRRLLRLAAERVAALGEDAHVLFVDLLDEAEDLMIKAGISEEDALLIVGDAEAALAKAVAA"}, "B12": {"name": "GBRAP_160_4202 (protein)", "chain": "EEKVKKIIEELKEETEEVIKLLDEVSVEEAAVFAEVEFGSVLMLAVELGIENDEILDVIDEAGDKIVKYLKENKDASVEELKKKIKEITEEAIKKIKELA"}, "B13": {"name": "GBRAP_39_5664 (protein)", "chain": "EEDEENELLFEYYLAKAEGYRIKEGISDEELIERGKELLKAIAKEHPEIKELVEELLKEVDKGDEDVGLAAAGIALDYLEGLPIEEIKEHLEKLLKYVKK"}, "B14": {"name": "GBRAP_184_5111 (protein)", "chain": "KLLEETIKANNKEELEKKLTEVVEKAVKEKADLLVIVEIPNLTPEMAEIIMDKVAKAKEAGIKNVLVEIVSDNLSDEVIDTIDKKAKEYGLTNVVLAMKE"}, "B15": {"name": "GBRAP_153_3948 (protein)", "chain": "SMESKEKLEKAKKLIEKIKKSEDPTEYIKELAKLLASMNLEERLEVAKEFNSLSEETVYKIFLTLATEEGFSVEELLELTTELNEEQQAAALKAIVEAQK"}, "B16": {"name": "GBRAP_39_5630 (protein)", "chain": "EEEEELELLESLAEADLAKREVETGLPAEELYAELLARAREAAADDPELLALIERLAALAEEHGPEARERLAAAMAAYLAGLPKEDIKRLLTALIEELEA"}, "B17": {"name": "GBRAP_48_5830 (protein)", "chain": "MKIDLEKLEALVKETVEEMKELYEEAKKEGLSDEDILKMIKAELGDLALELEEEGYTKAADYLLERENRDELAKKLLELFKEGKYEEAYEYLLKKLKEAE"}, "B18": {"name": "GBRAP_160_4617 (protein)", "chain": "SSKIEELKKFVKEEFEEAKEMIEGETPEQRAAIVDVTIGEIILEAEELEVVSDESLEKIDEIGDELVETILENPDLTEEEVKELIDEAEKKIIEIIEEDE"}, "B19": {"name": "GBRAP_160_4619 (protein)", "chain": "SEKVEELKKFVEEEFEETKEMIVGQTPEERAAIVDVTIGEIILEAEELEVVSDETLDEIDEIGDELVETILANPDLTDEEIKALIDEAREKIIALIEKDE"}}, "note": "Over roughly 4,500 sequences, “median log2 fold change of GCK-ALFA target abundance (FLAG IP / Myc IP barcode read proportion)” has its median near 0.078; the lowest 2% begin near -0.6. The full list was thinned out, with the lowest values kept by preference."}
{"target": "GABARAP, O95166", "sequence (O95166 whole entry, the tested form may be a part)": "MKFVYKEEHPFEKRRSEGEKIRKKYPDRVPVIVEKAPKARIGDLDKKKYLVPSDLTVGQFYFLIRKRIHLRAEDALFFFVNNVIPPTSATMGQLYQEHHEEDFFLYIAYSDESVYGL", "experiment": "median log2 fold change of GCK-ALFA target abundance (FLAG IP / Myc IP barcode read proportion) (log2 ratio); each designed protein is fused to an ALFA-tag nanobody in HEK293 cells to bring the named protein to FLAG-tagged glucokinase (GCK); Myc marks an untargeted standard; higher = target protein stabilised (more abundant)", "conditions": "target protein: 3xFLAG-MCP-GCK-ALFA reporter; HEK293 landing pad (RPLP)", "outline": "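HEK293 landing-pad cells received a recombined binder library fused to the ALFA nanobody and were induced with 2 μg mL^−1 doxycycline, then transfected with a plasmid encoding a FLAG-tagged target and a Myc-tagged standard. Lysates were collected after 48 h for anti-FLAG and anti-Myc immunoprecipitation, and the circular RNA barcodes were reverse transcribed, amplified and sequenced. Target abundance for each binder is the median log2 ratio of FLAG to Myc barcode read proportions. Barcodes had to reach a proportion of at least 10^−7 in both replicates, each binder needed at least 3 barcodes per replicate, a pseudocount of 10^−6 was applied, and the two replicates were pooled.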"}
{"binder": "B1", "median log2 fold change": 0.0426}
{"binder": "B2", "median log2 fold change": 0.0648}
{"binder": "B3", "median log2 fold change": 0.275}
{"binder": "B4", "median log2 fold change": -0.655}
{"binder": "B5", "median log2 fold change": -0.169}
{"binder": "B6", "median log2 fold change": -0.214}
{"binder": "B7", "median log2 fold change": 0.0939}
{"binder": "B8", "median log2 fold change": 0.183}
{"binder": "B9", "median log2 fold change": -0.387}
{"binder": "B10", "median log2 fold change": -0.234}
{"binder": "B11", "median log2 fold change": -0.626}
{"binder": "B12", "median log2 fold change": -0.374}
{"binder": "B13", "median log2 fold change": 0.132}
{"binder": "B14", "median log2 fold change": 0.326}
{"binder": "B15", "median log2 fold change": 0.294}
{"binder": "B16", "median log2 fold change": 0.159}
{"binder": "B17", "median log2 fold change": 0.224}
{"binder": "B18", "median log2 fold change": -0.294}
{"binder": "B19", "median log2 fold change": -0.678}
